Screening results: PubChem, National Center for Advancing Translational Sciences (NCATS)
Shown are actives, neighbours in structure and some others; about 7.3% of the full set was active somewhere.
Vaccinia mCherry – inhibitors of vaccinia virus infection (mCherry reporter signal); Vaccinia virus mCherry reporter infection, fluorescence; Potency, µM (doses to about 36.5 µM), usual class: inhibitors; 0.63% of 310,000 active; AID 720579; calls by dose curve; tested in A549 cells; also: nearly all actives have a fitted effect of over 35% in size
Vaccinia Venus – vaccinia inhibition (Venus reporter). Vaccinia virus Venus reporter expression, fluorescence. Potency, µM (highest dose often 36.5 µM), usual class: inhibitors. 0.46% of 330,000 active. AID 720580; calls by dose curve; tested in A549 cells; also: nearly all actives have a fitted effect of over 30% in size
FMDV antiviral – blocks foot and mouth disease virus; FMDV antiviral cell-based qHTS; Potency, µM (series often up to 57.9 µM), most hits filed as inhibitors; 1.2% of 410,000 active; calls by dose curve; tested in HEK293T cells; also: read-out not given here; nearly all actives have a fitted effect of over 45% in size
HCMV antiviral – human cytomegalovirus inhibition; HFF cells, HCMV-luciferase reporter, 72 h; active compounds read low; activity change, negative = inhibition, % at 57.5 µM; 4.5% of 410,000 active; in the data active = activity change below about -60%; inconclusive = no clear call, values can overlap the other calls; inactive = above about -39%
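HFF cells seeded 16 h at 37C, treated with compounds, infected with luciferase-reporter HCMV at MOI 1 PFU/cell; luciferase read at 72 h post infection, normalized to buffer-only and Salinomycin controls.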
HCV inhibitor – HCV inhibition; Potency, µM (top dose mostly 41.8 µM), usual class: inhibitors; 3.4% of 340,000 active; Huh7.5.1 HCVcc-Cre infection, luciferase reporter, 44 h; AID 651820; active = well fitted inhibition curve with a large enough effect; inconclusive = small, poorly fitted or top-dose-only effect, or another doubt; inactive = no such curve, though single readings can be large or run the other way
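Luciferase read-out (15 sec integration) after a 15 min room-temperature substrate step quantifies HCVcc-Cre infection. Cells, 1,000 per well, had compound added 4 h post-plating, then virus at ~0.5 moi, and were cultured 44 h.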
Numbers stand for hits; 0 = inactive; ? = inconclusive; - = not tested or not shown; [ ] = remark or other dose.

SMILES | Vaccinia mCherry | Vaccinia Venus | FMDV antiviral | HCMV antiviral | HCV inhibitor
CC(C)NC(=O)CCn1c(SCc2c(F)cccc2Cl)nc2c(sc3ccccc32)c1=O | 0 | 0 | 0 | 0 | -
Cc1cc(C)cc(OCC(=O)Nc2ccc(N3CCN(C(=O)c4ccco4)CC3)cc2)c1 | 0 | 0 | - | 0 | ?
COc1ccc(OCC(CO)N2CCN(c3ccccc3)CC2)cc1 (centres undefined) | 0 | 0 | 0 | 0 | 0
COc1ccc(-c2nc3c4ccccc4ccn3c2CN2CCCCC2)cc1OC | - | - | 0 | 0 | 11µM
O=C1NC(=O)C(=CC=Cc2ccccc2)S1 | 0 | 0 | 0 | 0 | -
Cc1ccc(Nc2nc(NCCO)c3ccccc3n2)cc1C | 0 | ? | 0 | 0 | 13µM
Cc1ccc(N2CCN(C(=O)c3ccccc3NC(=O)c3ccccc3C(=O)O)CC2)cc1 | 0 | 0 | 0 | -103 | 0
Cc1c(C(=O)N2CCN(c3ccc(F)cc3)CC2)sc2nc(-c3ccccc3)cn12 | - | - | 0 | 0 | 0
COc1cc2c(cc1NC(=O)COC(=O)Cn1cnc3ccccc31)oc1ccccc12 | 0 | 0 | 0 | 0 | 2.2µM
C/C(=N\NC(=O)c1c[nH]c2ccccc12)c1ccccn1 | 10µM | ? | 0 | -82 | ?
COc1ccc(/C(N)=N/OC(=O)c2c(-c3ccccc3Cl)noc2C)cc1OC | 0 | ? | 0 | -79 | 13µM
O=C(Nn1c(O)c(C=C2N=c3ccccc3=N2)sc1=S)c1ccccc1Cl | - | - | 0 | -91 | 0
CCN(CC)CCCNc1nc2ccccc2c2[nH]c3ccc(OC)cc3c12 | ? | 10µM | 0 | -93 | ?
CC1CCN(CCCCOc2ccc(Br)cc2)CC1 | 0 | 0 | 0 | ? | 11µM
CCCn1c(C)cc(=O)c2cc(NC(=O)c3cnccn3)ccc21 | 0 | 0 | 0 | 0 | 2.24µM
NCCc1cnc[nH]1 | 0 | 0 | 0 | 0 | ?
O=S(Cc1ccccc1)c1ccccc1 (centres undefined) | 0 | 0 | 0 | 0 | 0
Nc1nc(OCc2ccccc2)c2[nH]cnc2n1 | 0 | ? | 0 | -73.2 | 0
Cc1noc(C)c1C(=O)Nc1sc(C)c(-c2ccccc2)c1C#N | 0 | 0 | 28.2µM | -104.2 | 0
CCOc1cccc2sc(N(CCN(C)C)C(=O)CCS(=O)(=O)c3ccccc3)nc12 | 0 | ? | 0 | 0 | 0
COc1ccc(CNC(=O)CSCc2cnn(-c3ccccc3)c2-n2cccc2)cc1OC | ? | ? | 15.8µM | -79.6 | -
COc1cc(N(C)C)c(OC)cc1C=C1C=CC=C1 | 0 | 0 | - | - | -
C[C@@H]1CC[C@@]2(OC1)OC1CC3C4CC=C5CC(O)CCC5(C)C4CCC3(C)C1[C@@H]2C (some centres undefined) | - | - | 0 | - | -
COc1cc2c(cc1OC)C(=O)N1[C@H]3c4ccccc4OC[C@@H]3[C@H](c3ccccc3)[C@]1(C)C(=O)N2 | ? | ? | ? | 0 | ?
CCCCC1OC23CCCCC2C(C#N)(C#N)C1(C#N)C(=N)O3 (centres undefined) | 0 | 0 | 0 | 0 | 0
SMILES | Vaccinia mCherry | Vaccinia Venus | FMDV antiviral | HCMV antiviral | HCV inhibitor
COC1=CC(=O)[C@]2(C=C1OC)OC[C@@H]1Oc3c(ccc4c3C=CC(C)(C)O4)C(=O)[C@@H]12 | ? | 0 | 16µM | -93 | 0
COc1cc(C2c3c(-c4cc(C)ccc4O)n[nH]c3C(=O)N2CCCO)ccc1OCCC(C)C (centres undefined) | ? | ? | ? | 0 | -
COC(=O)CCN(c1ccccc1)C(CNS(=O)(=O)c1ccccc1)c1ccccc1 (centres undefined) | 0 | 0 | 0 | 0 | -
COc1ccc(OC)c(NS(=O)(=O)c2ccc(-c3cc(C)no3)s2)c1 | 0 | 0 | 0 | 0 | -
Cc1ccccc1NC(=O)NCC1CCN(c2ccc(S(=O)(=O)N3CCOCC3)cc2)CC1 | 0 | 0 | ? | 0 | 35µM
O=C(N/C(=C\c1ccco1)C(=O)N1CCCC(CO)C1)c1ccccc1 (centres undefined) | 0 | 0 | 0 | 0 | 0
COc1ccc(Cn2nnnc2CN2CCC(c3nc4ccccc4s3)CC2)cc1 | - | - | 20µM | -70 | 25µM
CCOC(=O)c1cccc(NC(=O)NC2COc3ccccc3C2)c1 (centres undefined) | 0 | 0 | 0 | 0 | -
CCOc1ccc(C2NC(=O)c3n[nH]c(C)c32)cc1 (centres undefined) | 0 | 0 | 0 | 0 | 0
CCN(CC)CCNC(=O)c1ccc2c(=O)n3nc(Nc4ccccc4)sc3nc2c1 | 0 | 0 | 0 | -91 | -
CCNc1nc(N)nc(Oc2ccc(OCC(=O)OC)nn2)n1 | 0 | 0 | 0 | 0 | -
CSc1cc(-c2ccc(Cl)cc2)c(C(=O)NN)s1 | - | - | 0 | 0 | 3.55µM
O=C(NCCc1nccs1)C1CCC(=O)N(CCc2ccc(Cl)cc2)C1 (centres undefined) | 0 | 0 | 0 | 0 | 0
COc1ccc(OC)c(NC(=O)c2cccc(Cn3cc(Br)c([N+](=O)[O-])n3)c2)c1 | 0 | ? | 0 | 0 | ?
NC1=C(Cl)C(=O)c2ccc(S(N)(=O)=O)cc2C1=O | ? | 0.5µM | 2.5µM | -101 | 0.56µM
CC12CCC(=O)N1C(C(=O)Nc1ccccc1N1CCCCC1)CS2 (centres undefined) | 0 | 0 | 0 | 0 | 0
CCN(CC)S(=O)(=O)c1ccc2c(c1)N(CC(=O)NCCc1ccc(OC)c(OC)c1)C(=O)CO2 | 0 | 0 | 0 | ? | -
COc1ccc(OC)c(-n2c3c(cc(-c4nc(-c5ccc(Cl)cc5)cs4)c2=O)C(=O)CC(C)(C)C3)c1 | 0 | 0 | 0 | 0 | -
CCCCCn1c(Sc2nc3ccccc3s2)nc2c1c(=O)[nH]c(=O)n2C | 10µM | 10µM | - | 0 | 8.91µM
CN(C)CC/C=C1/c2ccccc2Sc2ccc(Cl)cc21 | 0 | ? | ? | 0 | 14µM
Cc1ccc(O)c(C(=O)CC(=O)c2ccccc2Cl)c1 | 0 | 0 | 0 | 0 | 5.01µM
Cc1ccc(C)c(CN2C(=O)c3ccccc3S(=O)c3ccc(C(=O)N4CCN(c5ccccn5)CC4)cc32)c1 (centres undefined) | ? | 0 | 0 | -98 | 11µM
CN(C)c1ncnc2ccc(-c3ccc4c(c3)OCO4)cc12 | - | - | 0 | - | -
O=C1N[C@@H](Cc2ccccc2)COC(=O)[C@@H](Cc2ccc(F)cc2)CC/C=C/C[C@H]1CC(=O)N(CCO)Cc1ccccc1 | ? | 11µM | ? | 0 | ?
CCOC(=O)N1CCN(C(=O)c2ccc3nc4ccc(Cl)cc4c(=O)n3c2)CC1 | - | - | 0 | -97.2 | 0
Cc1cccc(N2CCN(C(=O)c3ccc4c(c3)N(Cc3ccccc3F)C(=O)c3ccccc3S4=O)CC2C)c1 (centres undefined) | 0 | 0 | 0 | -63.7 | -
Cc1cc(C)c(C#N)c(SCC(=O)C(C)(C)C)n1 | 0 | 0 | 0 | 0 | 0
Cc1c(CC(=O)NCCCC(=O)O)c(=O)oc2cc3oc4c(c3cc12)CCCC4 | 0 | 0 | 0 | -65.6 | 0
